GC-A act = GC-A (human) enzyme activation | P16066 | activation, % at 10 µM | 0.14% of 370,000 active | HEK293 GC-A cells, cGMP TR-FRET, EC30 ANP; 0% at EC30 ANP, 100% saturating ANP; in the data active = activation above about 40%
NPR2 activator = GC-B (human) receptor activation. P20594. AID 1920062. activation, % at 10 µM. 0.11% of 370,000 active. HEK293-GC-B cells, CNP EC30, cGMP TR-FRET; 0% at EC30 CNP, 100% saturating CNP;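 active = activation at 10 µM reaching about 35% in either raw or pattern-adjusted values, limit read from the data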
KLK7 zymogen act = activates the human kallikrein-7 zymogen; P49862; purified proKLK7, EDANS-DABCYL substrate fluorescence; 100% is mature enzyme control, 0% vehicle; activation, % at 7 µM; 0.9% of 370,000 active; AID 652039;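 active = activation above the mean of all tested compounds plus 3 SD, computed per campaign excluding outliers beyond control limits, cut at about 13% in these data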
ADAM10 inh = inhibits human ADAM10; recombinant ADAM10, EDANS/DABCYL FRET peptide cleavage, 3 h; inhibition, % at 7 µM; 0.62% of 370,000 active; AID 720582;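 active = inhibition above a per-campaign cutoff equal to the mean of compounds falling between control-based bounds plus 3 SD, cut at about 20% in these data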;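 note: 0% = DMSO wells while the 100% control is not disclosed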
Target sequence (O14672 214-748 limits assumed): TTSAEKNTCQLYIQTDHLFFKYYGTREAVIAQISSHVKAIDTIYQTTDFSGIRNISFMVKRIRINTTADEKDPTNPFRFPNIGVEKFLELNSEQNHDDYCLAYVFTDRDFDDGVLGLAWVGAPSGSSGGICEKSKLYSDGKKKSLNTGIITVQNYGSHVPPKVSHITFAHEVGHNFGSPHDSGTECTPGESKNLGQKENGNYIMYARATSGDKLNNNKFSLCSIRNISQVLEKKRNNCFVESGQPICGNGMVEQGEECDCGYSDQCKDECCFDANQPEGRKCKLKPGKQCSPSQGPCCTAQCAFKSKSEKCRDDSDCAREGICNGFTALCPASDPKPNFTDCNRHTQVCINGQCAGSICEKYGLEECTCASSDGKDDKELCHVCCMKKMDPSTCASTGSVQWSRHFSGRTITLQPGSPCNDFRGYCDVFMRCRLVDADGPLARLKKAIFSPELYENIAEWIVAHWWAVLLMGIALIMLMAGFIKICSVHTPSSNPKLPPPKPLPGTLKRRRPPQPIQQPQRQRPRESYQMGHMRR
ADAM17 inh = inhibitors of human ADAM17; 0.83% of 370,000 active; inhibition, % at 6.95 µM; recombinant ADAM17, EDANS/DABCYL FRET peptide cleavage;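 active = inhibition above the mean of compounds lying between control limits plus 3 SD, set per campaign, cut at about 8.5% in these data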;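 note: 0% = DMSO-only wells as the low control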
ADAM10 counter = inhibits human ADAM10 in ADAM17 exosite counter-screen; recombinant ADAM10, EDANS/DABCYL FRET peptide cleavage, 3 h; 47% of 2,900 active; shares compounds with ADAM17 inh; inhibition, % at 6.95 µM;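 active = mean inhibition over the triplicate runs exceeds the activity threshold set in the earlier primary screen, cut at about 20% in these data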;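 note: 0% = DMSO wells and 100% = marimastat wells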
ADAM17 confirm = human ADAM17 inhibition, confirmation; shares compounds with ADAM17 inh; recombinant ADAM17, EDANS/DABCYL QFRET peptide cleavage; 65% of 2,900 active; AID 743257; inhibition, % at 6.95 µM;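 active = mean inhibition across replicates above the hit cutoff set in the primary screen, cut at about 8.5% in these data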;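 note: 0% = DMSO wells and 100% = marimastat wells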
The depositor's hits bear a star; i = inactive; nt = not tested or not shown. Sampled rows, rich in hits. Any-hit rate of the full collection: about 2.2%.

SMILES	GC-A act	NPR2 activator	KLK7 zymogen act	ADAM10 inh	ADAM17 inh	ADAM10 counter	ADAM17 confirm
COc1ccc([C@H]2C[C@H](O)[C@@H](n3cc(COC(=O)c4ccccc4)nn3)CN2Cc2cccs2)cc1	0.0	1.0	0.7	6.9	9.3*	8.0	3.6
CCOC(=O)N1C(=O)C[C@](Sc2ccc(OC)cc2)(C(=O)N2CCN(C(C)=O)CC2)[C@H]1c1ccc(OC)cc1	-3.2	0.8	0.0	-8.4	0.2	nt	nt
C[C@H]1COc2cc(Br)ccc2S(=O)(=O)N1Cc1cn(Cc2ccc(Br)cc2)nn1	-7.5	-8.2	0.0	-3.6	-1.4	nt	nt
COC(=O)[C@]12CCCCC=C1N(Cc1ccc3c(c1)OCO3)C(=O)[C@H](CC(=O)NCc1cccc3ccccc13)C2	-6.2	3.3	0.2	19.0	8.9*	33.3*	22.3*
CCCCOc1cc(C)nc(NCc2ccccc2)n1	-10.0	-12.2	0.9	13.9	11.2*	16.2	8.4
CCOc1ccc(NC(=O)COC(=O)c2cc(S(=O)(=O)N3CCCC3)ccc2C)cc1	5.9	-1.2	0.3	4.9	9.4*	15.8	7.4
COc1ccc2cc3cc(C(=O)NCCc4ccc(OC)c(OC)c4)oc3nc2c1	9.7	1.1	-74.0	-490.4	-98.7	nt	nt
COc1ccc(S(=O)(=O)NC2CCN(C#N)CC2)cc1	1.6	-6.1	nt	-0.7	-0.8	nt	nt
CCN(CC(O)Cn1c2ccccc2c2ccccc21)S(=O)(=O)c1ccc(C)cc1 (stereo not given)	-33.1	-23.4	-0.2	17.5	11.0*	27.6*	14.1*
COc1cccc(NC(=O)Nc2c(-c3ccc(C(F)(F)F)cc3)nc3ncccn23)c1	-3.8	4.5	0.3	-86.0	-24.5	nt	nt
COc1ccccc1N=Nc1nc(-c2ccccc2)c(-c2ccccc2)[nH]1	-17.8	-3.2	-0.7	17.9	12.2*	15.0	10.5*
COC(=O)[C@]12C[C@H](CC(=O)NCCCCc3ccccc3)C(=O)N(Cc3ccccc3)C1=C[C@H](C(C)C)O[C@@H]2C1CC1	-7.9	-5.5	1.1	17.1	16.8*	25.9*	13.2*
COc1cccc(CNC(=O)CSCc2cnn(-c3ccccc3)c2-n2cccc2)c1	-9.6	-0.5	0.0	18.4	13.9*	-0.1	4.4
CCOC(=O)c1c(C)[nH]c(C)c1C(=O)CSc1nc2ccccc2c(=O)n1-c1ccc(Cl)cc1	3.3	-2.2	-0.9	15.0	10.6*	28.3*	19.2*
NC(=O)CNCCC(c1ccccc1)c1ccccc1	-8.2	-4.9	0.0	10.7	9.8*	-1.5	-0.1
Cc1cc(C)cc(NC(=O)c2cccn2-c2ncc(C(F)(F)F)cc2Cl)c1	-20.1	-10.3	0.5	19.2	17.1*	9.4	5.3
CCOc1ccc2nc(NC(=O)C3CCN(S(=O)(=O)c4cnc[nH]4)CC3)sc2c1	5.3	-1.2	0.5	-1.5	8.7*	3.8	6.5
CC(=O)O[C@@H](Cc1ccc(O)cc1)C(=O)CC(C)C	0.8	-3.6	0.0	4.9	9.2*	1.3	2.1
COc1ccccc1N=C1SCC(=O)N1Cc1ccco1	2.9	2.7	0.4	-1.9	8.9*	5.2	4.4
CCOc1ccc(-n2c(COc3ccc(Cl)cc3)nnc2SCC(=O)Nc2ccc(OCc3ccccc3)cc2)cc1	0.3	1.0	0.4	5.6	2.0	nt	nt
CCOC(=O)N1CCC(NC(=O)CS(=O)(=O)Cc2nc(-c3cccc(OC)c3)oc2C)CC1	-12.6	6.0	-0.3	-0.9	0.2	nt	nt
CCOC(=O)N1CCC(NC(=O)CS(=O)(=O)Cc2nc(-c3cccc(Cl)c3)oc2C)CC1	-1.3	0.2	-0.3	-3.3	9.6*	1.6	3.3
O=C1CC(N2CCN(Cc3ccc4c(c3)OCO4)CC2)C(=O)N1c1cccc(Cl)c1 (stereo not given)	0.7	3.7	0.5	13.3	2.8	nt	nt
COC(=O)[C@]12C[C@H](CC(=O)N3CCC(c4ccccc4)CC3)C(=O)N(Cc3ccc(Cl)cc3Cl)C1=C[C@H](C(C)(C)C)O[C@@H]2C	-0.8	6.3	0.8	-1.7	-1.5	nt	nt
OC(c1cccc(F)c1)c1ncc(-c2ccc(C(F)(F)F)cc2)[nH]1 (stereo not given)	-1.3	0.5	0.2	3.6	2.6	nt	nt
SMILES	GC-A act	NPR2 activator	KLK7 zymogen act	ADAM10 inh	ADAM17 inh	ADAM10 counter	ADAM17 confirm
C[C@@H]1CCCCO[C@@H](CN(C)Cc2ccc(Cl)c(Cl)c2)[C@@H](C)CN([C@H](C)CO)C(=O)c2cc(NC(=O)CCC(F)(F)F)ccc2O1	-11.6	-2.7	0.9	1.2	9.2*	42.5*	22.4*
COC(=O)[C@@]12C[C@@H](CC(=O)NCc3ccccc3)C(=O)N(Cc3cccc4ccccc34)C1=CCC(C)(C)C2	-1.1	3.2	0.6	17.0	9.1*	14.8	6.2
COC(=O)[C@@H]1C[C@@H]2CC[C@@H](O)C[C@@H]2N1Cc1ccccc1OS(=O)(=O)c1ccc(C)cc1	-0.3	-2.3	-0.3	-4.2	-1.1	nt	nt
Cc1cc(C)nc(SCc2nc3nc(C)cc(C)n3c2Br)n1	5.6	1.3	4.1	-390.1	-122.3	nt	nt
CCSc1nc(-c2ccco2)ccc1C#N	-2.5	-1.9	-0.6	-16.6	13.7*	-391.7	-75.7
Cc1ccc(S(=O)(=O)N2CCC(C(=O)OC(C)C(=O)NCc3ccccc3)CC2)cc1C (stereo not given)	-2.8	-0.6	0.5	14.6	9.7*	7.3	7.3
Cc1cc(C)cc(NC(=O)c2ccc(Cn3nc(C)c(Cl)c3C)o2)c1	1.4	-3.0	-0.3	7.2	9.8*	21.2*	9.5*
CCOC(=O)c1cnc2ccc(Br)cc2c1NCC(C)O (stereo not given)	-1.0	-11.7	0.8	7.3	10.3*	-6.0	1.4
COc1ccc(-c2cc(-c3n[nH]c(=S)n3-c3cc(OC)ccc3OC)[nH]n2)cc1	-7.9	-11.5	-0.3	16.0	9.5*	23.1*	12.7*
CCCCCOc1ccc(/C=N/NC(=O)CSc2nnc(-c3ccc(OC)cc3)n2-c2ccc(C)cc2)cc1	-4.5	10.3	0.2	4.2	-0.1	nt	nt
Cc1ccc(-c2cc(C(=O)N3CCCC3)c3ccccc3n2)s1	5.3	-1.8	2.2	i	i	nt	nt
O=C(Nc1cccc(-n2cccn2)c1)C1CCCN(Cc2ccccc2F)C1 (stereo not given)	-4.8	-4.7	0.3	-2.9	11.4*	-8.7	-0.6
CCn1c(=O)n2n(c1=O)[C@]1(C=C(C)C2)CN(Cc2ccc(OC)cc2OC)C(NC(=O)c2ccccc2)=N1	0.5	-7.0	nt	9.4	5.5	nt	nt
Cc1ccc(SCC(=O)OCC(=O)NCc2cccs2)cc1	0.0	0.7	-0.3	-0.4	-0.2	nt	nt
